Screens as filed in PubChem BioAssay.
In the library only some 1.4% were active in any assay of this set; here they are far more common.
GLD-1 RNA inh – GLD-1-TGE RNA interaction inhibition (C. elegans) | Q17339 | purified GLD-1 + fluorescein TGE RNA, fluorescence polarization | inhibition, % at 5.96 µM | 320,000 compounds, 0.44% hits;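 active means percent inhibition above a per-plate cutoff, the plate mean of test compounds plus 3 SD, cut at about 30% in these data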
E coli Lon inh – inhibitors of E. coli Lon protease; purified E. coli Lon protease, fluorescence polarization; inhibition, % at 7.94 µM; 360,000 compounds, 0.42% hits; AID 602123; in the data active means inhibition above about 13%, passing the limit was not always enough
MCL1 BIM primary – disrupts human MCL1 binding to BIM-BH3 peptide; inhibition, % at 10.9 µM; GST-MCL1 / FITC-Bim-BH3 fluorescence polarization; 320,000 compounds, 0.68% hits; Q07820;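 active means inhibition above the mean inhibition of all tested compounds plus 3 SD, set per campaign, cut at about 40% in these data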;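 further: higher means more loss of mP so more displacement of Bim peptide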
MEX-5 binding – C. elegans MEX-5 TCR-2 RNA binding activity; 300,000 compounds, 0.38% hits; MEX-5/FITC-TCR2 RNA binding, fluorescence polarization; stronger effect = lower value; activity score (negative = inhibition of binding), % at 10 µM; Q9XUB2; AID 1832;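 active means inhibition past about -25% in most replicates, and total fluorescence under double the plate's negative control median, limit read from the data; inconclusive means replicates evenly split on the limit, or fluorescence at least double controls; inactive means too little inhibition in most replicates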
Target sequence (Q9XUB2 whole entry, looked up): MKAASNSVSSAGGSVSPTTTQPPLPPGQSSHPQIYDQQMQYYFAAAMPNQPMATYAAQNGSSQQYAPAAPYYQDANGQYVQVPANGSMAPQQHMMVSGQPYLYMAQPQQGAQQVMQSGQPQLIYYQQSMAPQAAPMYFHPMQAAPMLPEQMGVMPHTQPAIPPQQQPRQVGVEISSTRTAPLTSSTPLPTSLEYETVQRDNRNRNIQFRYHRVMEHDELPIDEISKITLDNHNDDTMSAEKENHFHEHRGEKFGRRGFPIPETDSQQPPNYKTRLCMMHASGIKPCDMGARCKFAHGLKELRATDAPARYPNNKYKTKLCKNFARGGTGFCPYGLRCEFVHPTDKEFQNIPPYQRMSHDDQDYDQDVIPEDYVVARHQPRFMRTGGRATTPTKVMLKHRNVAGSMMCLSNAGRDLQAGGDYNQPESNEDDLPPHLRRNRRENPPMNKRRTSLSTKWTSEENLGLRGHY
Bcl-xL primary – inhibitors of human Bcl-xL; GST-Bcl-xL / FITC-Bim BH3 peptide fluorescence polarization; Q07817; inhibition, % at 10.9 µM; 320,000 compounds, 0.7% hits;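 active means inhibition above the mean of all tested compounds plus 3 SD, cutoff set per campaign, cut at about 30% in these data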;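 further: inhibitors lower millipolarization by displacing the labeled peptide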
Target sequence (Q07817 whole entry, looked up): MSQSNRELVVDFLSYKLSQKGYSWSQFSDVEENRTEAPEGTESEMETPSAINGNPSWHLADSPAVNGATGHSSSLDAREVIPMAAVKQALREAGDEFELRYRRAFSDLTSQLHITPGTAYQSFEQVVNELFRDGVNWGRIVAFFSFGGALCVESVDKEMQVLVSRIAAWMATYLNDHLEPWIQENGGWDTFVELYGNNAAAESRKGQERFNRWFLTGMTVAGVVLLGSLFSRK
BCLXL inh confirm – counter-screen for MCL1 inhibitors: confirmation of human Bcl-xL inhibitors; 1,700 compounds, 54% hits; GST-Bcl-xL / FITC-Bim BH3 peptide FP binding; AID 2166; inhibition, % at 10.9 µM; shares compounds with MCL1 BIM primary;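 active means inhibition above a cutoff equal to the mean inhibition of all tested compounds plus 3 SD, cut at about 30% in these data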
MCL1 BIM confirm – MCL1-BIM-BH3 interaction inhibition, confirmation. shares compounds with MCL1 BIM primary. AID 2168. 1,700 compounds, 61% hits. inhibition, % at 10.9 µM. GST-MCL1 / FITC-Bim-BH3 fluorescence polarization;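 active means inhibition above the average of all tested compounds plus 3 SD, cut at about 40% in these data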
GLD-1 TGE cf – GLD-1 TGE RNA interaction inhibition, confirmation; shares compounds with GLD-1 RNA inh; GLD-1/FL-TGE RNA fluorescence polarization, biochemical; inhibition, % at 5.96 µM; 550 compounds, 10% hits;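 active means average inhibition across triplicates above the hit cutoff set in the primary screen, cut at about 32% in these data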
eLon confirm – E. coli Lon inhibition confirmation | 1,400 compounds, 31% hits | purified E. coli Lon, fluorescence polarization | inhibition, % at 7.94 µM | shares compounds with E coli Lon inh; in the data active means inhibition above about 16%
Of the large screens only hits and unclear results are named; the others gave an inactive call (follow-up assays come after a bar, where shown).

CC12CCC(=O)C=C1CCC1C2C(O)CC2(C)C(O)CCC12 (centres undefined)	none (no result: GLD-1 RNA inh, MCL1 BIM primary, MEX-5 binding, Bcl-xL primary)
Nc1ccc2nonc2c1[N+](=O)[O-]	GLD-1 RNA inh active, E coli Lon inh 193, MCL1 BIM primary active, MEX-5 binding inconclusive, Bcl-xL primary active | BCLXL inh confirm active | MCL1 BIM confirm active | GLD-1 TGE cf 158 | eLon confirm active
Cc1ccc(N2C(=O)NC(=O)/C(=C\c3cn(CC(=O)O)c4ccccc34)C2=O)cc1	MEX-5 binding inconclusive
CCCCn1c(O)c(C(=O)/C=C/c2c[nH]c3ccccc23)c(=O)[nH]c1=O	MCL1 BIM primary 85 | BCLXL inh confirm inactive | MCL1 BIM confirm inactive
CCCCCN1C(=O)c2cc(OC)ccc2[C@@]2(C(=O)OCC)Cc3cc(Cl)ccc3[C@@H]12	none (no result: GLD-1 RNA inh, MCL1 BIM primary, MEX-5 binding, Bcl-xL primary)
CCOc1ccc(N2C(=O)/C(=C/c3ccco3)C(=O)NC2=S)cc1	none
COc1ccc(CN2Cc3cc(-c4cccc(F)c4)ccc3-n3nncc3C2)cc1	none (no result: GLD-1 RNA inh, MCL1 BIM primary, MEX-5 binding, Bcl-xL primary)
CC(=O)n1cc(C=C2C(=O)NC(=O)NC2=O)c2ccccc21	none
O=c1cc(C(F)(F)F)c2cc3c4c(c2o1)CCCN4CCC3	GLD-1 RNA inh active, E coli Lon inh active, MCL1 BIM primary active, MEX-5 binding inconclusive, Bcl-xL primary active | BCLXL inh confirm 179 | MCL1 BIM confirm active | eLon confirm 167
CC(C)(O)[C@H]1O[C@H]2CC[C@@]3(C)[C@@](O)(CC[C@H]4Cc5c([nH]c6ccccc56)[C@@]43C)C2=CC1=O	GLD-1 RNA inh 74, MCL1 BIM primary 100, MEX-5 binding -28, Bcl-xL primary 83 (no result: E coli Lon inh) | BCLXL inh confirm 60 | MCL1 BIM confirm 76
Cc1ccc(N2C(=O)NC(=O)/C(=C\c3cccn3C(C)(C)C)C2=O)cc1	none
O=[N+]([O-])c1ccc(N2CCCCCC2)c2nonc12	GLD-1 RNA inh 138, E coli Lon inh 61, MCL1 BIM primary 149, MEX-5 binding inconclusive, Bcl-xL primary 132 | BCLXL inh confirm 108 | MCL1 BIM confirm 113 | eLon confirm 21
COc1ccc(C2C3C=CC(C3)C2C(=O)O)cc1 (centres undefined)	none (no result: GLD-1 RNA inh, MCL1 BIM primary, MEX-5 binding, Bcl-xL primary)
COc1cc2c(cc1OC)-c1c(OC)c(OC)c(OC)c3ccnc(c13)C2=O	GLD-1 RNA inh 41, MCL1 BIM primary 55, MEX-5 binding -83, Bcl-xL primary 52 (no result: E coli Lon inh) | BCLXL inh confirm 59 | MCL1 BIM confirm 56 | GLD-1 TGE cf 41
CN1CCc2cc3c(c4c2C1Cc1ccccc1-4)OCO3 (centres undefined)	GLD-1 RNA inh 94, E coli Lon inh 148, MCL1 BIM primary active, MEX-5 binding inconclusive, Bcl-xL primary 166 | BCLXL inh confirm 77 | MCL1 BIM confirm 87 | eLon confirm 99
CN1CCc2nc(N)c(C#N)c(-c3ccccc3)c2C1	GLD-1 RNA inh 46, MCL1 BIM primary 69, Bcl-xL primary 61 | BCLXL inh confirm inactive | MCL1 BIM confirm inactive
COC(=O)Cn1cc(/C=C2\C(=O)NC(=O)N(c3ccccc3)C2=O)c2ccccc21	MCL1 BIM primary 135, MEX-5 binding -43 | BCLXL inh confirm 73 | MCL1 BIM confirm 94
C=CCn1c(O)c(C(CC)=Nc2ccc(N(C)C)cc2)c(=O)[nH]c1=O	MCL1 BIM primary 45 | BCLXL inh confirm inactive | MCL1 BIM confirm inactive
O=S1(=O)N(CCN2CC=C(c3c[nH]c4cc(F)ccc34)CC2)c2cccc3c2N1CCC3	none (no result: MEX-5 binding)
CCCOC(=O)c1ccccc1C(=O)OCCC	none (no result: MEX-5 binding)
N/C(=N\N=C/c1ccc(-c2ccc(O)c(C(=O)O)c2)o1)N[N+](=O)[O-]	MCL1 BIM primary 80, MEX-5 binding -29 | BCLXL inh confirm inactive | MCL1 BIM confirm 81
CN1CCc2nc3sc(C#N)c(N)c3c(-c3cccs3)c2C1	none
O=[N+]([O-])c1ccc(NCc2ccccc2)c2nonc12	GLD-1 RNA inh 198, MCL1 BIM primary 175, MEX-5 binding -36, Bcl-xL primary 147 (no result: E coli Lon inh) | BCLXL inh confirm 167 | MCL1 BIM confirm 197
O=C(c1ccc(-c2ccccc2)c(F)c1)C1CCCN(CCO)C1 (centres undefined)	none
CC(C)C/C(=N/O)c1c[nH]c2ccccc12	none
CCN(CC)c1ccc(N=Cc2c(O)n(-c3ccc(OC)cc3)c(=O)[nH]c2=O)cc1	MCL1 BIM primary 41, MEX-5 binding -34 | BCLXL inh confirm 113 | MCL1 BIM confirm inactive
CN(c1ccc(O)cc1)c1ccc([N+](=O)[O-])c2nonc12	none (no result: GLD-1 RNA inh, MCL1 BIM primary, MEX-5 binding, Bcl-xL primary)
O=C1NC(=S)SC1=Cc1ccc(N(CCCl)CCCl)cc1	none (no result: GLD-1 RNA inh, MCL1 BIM primary, MEX-5 binding, Bcl-xL primary)
c1ccc(N2C3C4CC(C5CCCC54)C32)cc1 (centres undefined)	none (no result: GLD-1 RNA inh, MCL1 BIM primary, MEX-5 binding, Bcl-xL primary)
NN=C1C(Cl)=C(Cl)C(Cl)=C1Cl	none (no result: GLD-1 RNA inh, MCL1 BIM primary, MEX-5 binding, Bcl-xL primary)
COC(=O)C1=C(c2ccc(C(C)=O)cc2)C[C@@H]2CC[C@H]1N2C(=O)NC1Cc2ccccc2C1	none (no result: MEX-5 binding)
O=[N+]([O-])c1ccc(NCc2ccc(Cl)cc2)c2ccncc12	none
Cn1cc(C=C2C(=O)NC(=O)NC2=O)c2ccccc21	E coli Lon inh 117, MCL1 BIM primary active, MEX-5 binding inconclusive, Bcl-xL primary active | BCLXL inh confirm active | MCL1 BIM confirm active | eLon confirm active
CCC(C)c1ccc(N2C(=O)NC(=O)/C(=C/c3cccn3CCOc3ccc(C)cc3)C2=O)cc1 (centres undefined)	MCL1 BIM primary 113, Bcl-xL primary 80 | BCLXL inh confirm 42 | MCL1 BIM confirm 53
Cc1cc2c(C(F)(F)F)cc(=O)oc2c2c1NCCC2	GLD-1 RNA inh 112, E coli Lon inh 65, MCL1 BIM primary 146, Bcl-xL primary 112 | BCLXL inh confirm 95 | MCL1 BIM confirm 94 | eLon confirm 62
O=C1NC(=O)C(=C/C=C/c2coc3ccc(Br)cc3c2=O)C(=O)N1	MCL1 BIM primary 74, Bcl-xL primary 86 (no result: E coli Lon inh) | BCLXL inh confirm 92 | MCL1 BIM confirm 111
Nc1ccc2ccc3cccc[n+]3c2c1	GLD-1 RNA inh 63, E coli Lon inh active, MCL1 BIM primary active, MEX-5 binding inconclusive, Bcl-xL primary active | BCLXL inh confirm active | MCL1 BIM confirm active | eLon confirm active
CCOC(=O)c1ccccc1C(=O)OCC	GLD-1 RNA inh 43, MCL1 BIM primary 74, Bcl-xL primary 63 | BCLXL inh confirm 60 | MCL1 BIM confirm 72
Cc1ccc(NC(=O)c2ncn(CCCNCCN3CCOCC3)n2)cc1C	none (no result: GLD-1 RNA inh, MCL1 BIM primary, MEX-5 binding, Bcl-xL primary)
